Hits are enriched below; roughly 9.3% of the tested compounds scored in any of these assays.
SMN2 splice enh = enhancers of SMN2 splice variant expression. HEK293 SMN2-luciferase splicing reporter, luminescence, 30-36 h. Potency, µM (doses to about 46.1 µM), for the others: top-dose activity change, positive = activation, usual class: activators. actives 2.8% (n = 210,000). AID 1458; also: % of control where 0% means no effect; nearly all actives have a fitted effect of over 55% in size
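qHTS luciferase splicing reporter: luminescence rises when SMN2 exon 7 is included in transfected HEK293 cells. Compound exposure lasted 30-36 h at 37C, with 4.5 mM final sodium butyrate as control, followed by a ONE-Glo read.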
Rab9 prom act = Rab9 promoter activation | Huh7 Rab9 promoter-luciferase reporter, luminescence, 24 h | Potency, µM (top dose mostly 9.22 µM), without a hit: at the highest dose activation, negative = inhibition, most hits filed as activators | actives 2.8% (n = 320,000); also: % of control where 0% means no effect; nearly all actives have a fitted effect of over 60% in size
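Steps: seed 1500 Huh7 Rab9-luc cells per well, rest 2 h at 37 °C; add compound in DMSO; incubate 24 h; add luciferase reagent, 10 min ambient; read luminescence.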
ELG1 DNA repair = blocks ELG1-dependent DNA repair in HEK293T cells; actives 2.3% (n = 330,000); Potency, µM (doses to about 46.1 µM), for the others: at the top dose activity change, negative = inhibition, hits mostly inhibitors; AID 504467; HEK293T ELG1-luciferase reporter, luminescence, 16 h; DNA damage induced by 5-fluorouridine; also: % is scaled to controls: 0 for no effect and ±100 for the full control effect; nearly all actives have a fitted effect of over 55% in size
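Step one: seed 2,000 cells per well. Step two: pin-transfer compound or DMSO alongside 5-fluorouridine. Step three: incubate 16 hr, 37 °C, 5% CO2. Step four: add ONE-Glo, wait 30 min, read luminescence.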
ELG1 genotoxic = inducers of genotoxicity in HEK293T ELG1-luciferase cells; Potency, µM (doses to about 46 µM), for the others: at the highest dose activity change, positive = activation, most hits filed as activators; HEK293T ELG1-luciferase reporter, luminescence, 16 h; actives 1.3% (n = 330,000); also: % of control where 0% means no effect; nearly all actives have a fitted effect of over 60% in size
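Quantitative HTS format in 1536-well plates. HEK293T ELG1-luciferase reporter cells receive test compound and are incubated 16 hr at 37 °C, 5% CO2; ONE-Glo added, 30 min room temperature, then luminescence read.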
FLuc counter = inhibits or activates purified firefly luciferase, miR-21 counter-screen; P08659; purified FLuc, Km substrates, luminescence inhibition; Potency, µM (series often up to 57.5 µM), without a hit: top-dose activity change, negative = inhibition, usual class: inhibitors; actives 6.9% (n = 360,000);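 also: plate controls were vehicle for no effect and reference inhibitor for full effect; nearly all actives have a fitted effect of over 55% in size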
Target sequence (P08659 whole entry, looked up): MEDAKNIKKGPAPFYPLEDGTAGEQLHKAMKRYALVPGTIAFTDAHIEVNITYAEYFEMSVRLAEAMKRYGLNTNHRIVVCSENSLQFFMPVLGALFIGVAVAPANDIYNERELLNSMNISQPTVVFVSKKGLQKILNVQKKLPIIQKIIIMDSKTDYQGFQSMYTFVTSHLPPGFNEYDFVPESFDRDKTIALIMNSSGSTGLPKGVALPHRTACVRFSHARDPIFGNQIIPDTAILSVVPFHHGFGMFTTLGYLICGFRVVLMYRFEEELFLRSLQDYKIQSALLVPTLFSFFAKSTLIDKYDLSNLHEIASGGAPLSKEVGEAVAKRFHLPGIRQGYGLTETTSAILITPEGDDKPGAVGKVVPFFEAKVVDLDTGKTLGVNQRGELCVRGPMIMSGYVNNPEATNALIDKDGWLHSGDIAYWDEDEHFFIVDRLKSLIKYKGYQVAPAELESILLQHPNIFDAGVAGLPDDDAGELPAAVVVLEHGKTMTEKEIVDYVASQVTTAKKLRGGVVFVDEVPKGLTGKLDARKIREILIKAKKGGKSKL
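Purified P. pyralis luciferase, 10 nM final, with Km-level 10 uM D-luciferin and 10 uM ATP in 50 mM Tris acetate pH 7.5, 10 mM Mg acetate, 0.01% Tween-20, 0.05% BSA; 6-point qHTS titration about 60 µM downward; luminescence read.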
NPC1 prom act = NPC1 promoter activation; Huh7 NPC1 promoter luciferase reporter, 24 h; Potency, µM (top dose mostly 9.22 µM), inactives show top-dose activation, actives largely listed as activators; actives 2.4% (n = 320,000); AID 485313; also: % of control where 0% means no effect; nearly all actives have a fitted effect of over 60% in size
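Huh7 reporter cells (NPC1 promoter driving luciferase) are dosed with compound for 24 h at 37 °C, 5% CO2; luciferase detection reagent is then added and luminescence measured after 10 min at ambient temperature.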
Starred values were filed as active, the others as inactive; ? = inconclusive; / = no result shown; [ ] = remark or other dose. Calls follow the shape of the dose curve; as a rule, active = well fitted curve in the direction sought with a large enough effect; inconclusive = small, poorly fitted or top-dose-only effect, or another doubt; inactive = no such curve, though single readings can be large; an effect the other way counts as inactive or inconclusive. Potency is read from the fitted curve at half-maximal effect.

SMILES	SMN2 splice enh	Rab9 prom act	ELG1 DNA repair	ELG1 genotoxic	FLuc counter	NPC1 prom act
COc1ccc(C2c3[nH]c4ccccc4c3CCN2Cc2cccn2-c2ncccn2)cc1C (configuration not stated)	/	-9%	21µM*	-5%	-19%	8%
CCCC1(C(=O)OC)NC(c2ccc(OC)cc2OC)C2C(=O)N(c3cccc(C(C)=O)c3)C(=O)C21 (configuration not stated)	/	-1%	?	-2%	0%	-4%
CC(Sc1nnc(-c2cccnc2)o1)C(=O)NC1CCCC1 (configuration not stated)	/	-32%	7%	-1%	-1%	-2%
CN(C)/C=N/c1nc(-c2ccc3c(c2)OCO3)cs1	14µM*	3.5µM*	?	?	17µM*	4µM*
CCCn1cnc2cc(NCc3ccccc3O)ccc21	/	6%	?	14%	?	11%
Cc1ccc(S(=O)(=O)Nc2ccc3nc(-c4cccc(Cl)c4)oc3c2)cc1	/	/	/	/	-16%	/
Cc1ccc2[nH]c3c(NCc4ccccc4)ncnc3c2c1	/	2%	?	-1%	24µM*	11%
CCn1cc(/C=N\NC(=O)c2c[nH]c3ccccc23)c(C)n1	27%	19%	?	4%	21µM*	15%
O=C[C@@H]1CCCN1C(=O)[C@@H]1CCCN1C(=O)OCc1ccccc1	0%	/	/	/	/	/
Clc1ccc(-c2ccc(/C=N/Nc3cc(N4CCOCC4)nc(N4CCOCC4)n3)o2)cc1	-13%	-1%	5.8µM*	-6%	0%	-6%
CCCC[C@@H]1C[C@H]1C(NC(=O)c1ccccc1)c1ccc(-c2ccccc2)cc1 (some centres not stated)	-37%	/	/	/	/	/
COc1ccccc1C(=O)Nc1cccc(SC)c1	21%	16%	?	?	17µM*	-2%
Clc1ccc2nc(N3CCCCC3)sc2c1	11µM*	2.5µM*	?	?	2.7µM*	1.4µM*
O=C(c1cccc(S(=O)(=O)N2CCCC2)c1)c1cccc(S(=O)(=O)N2CCCC2)c1	-71%	-2%	5.8µM*	-36%	3%	-1%
COc1cc(SC)ccc1C(=O)Nc1nccs1	/	0.56µM*	?	?	0.6µM*	0.89µM*
CCOC(=O)c1ccc(Nc2nc3nonc3nc2Nc2cccc(C)c2C)cc1	-42%	/	/	/	?	/
CS/C(N)=N/N=C/c1cc(C)ccc1O	/	0.16µM*	?	7.3µM*	1.2µM*	1.1µM*
CCNc1ccc(Br)cc(C(=O)/C=C/c2ccc(Cl)cc2)c1=O	-75%	0%	21µM*	-9%	-19%	1%
COc1ccc(NC(=O)Cc2ccc(Cl)cc2)cc1S(=O)(=O)N1CCCCC1	/	-4%	?	-2%	-5%	0%
CSc1ccc(CCNC(=O)Cn2ncc3c(=O)oc4ccc(C)cc4c32)cc1	4%	/	/	/	-2%	/
O=C(COc1ccc(Cl)cc1Cl)Nc1cccc(-c2ccc(N3CCOCC3)nn2)c1	/	1µM*	?	1.8µM*	0.43µM*	?
COc1cccc(/C=C/C(=C2/C(=O)N(c3ccccc3)N=C2C)c2ccccc2)c1OC	-43%	-2%	7.3µM*	3%	-13%	1%
COC(=O)C1=C(CS(=O)(=O)c2ccc(OC)cc2)NC(=O)NC1c1ccccc1 (configuration not stated)	/	-1%	11%	0%	4%	-1%
Cc1cccc(-c2cc3nc(C)c(C)c(NCCCn4ccnc4)n3n2)c1	/	1%	?	-10%	15µM*	3%
Cc1cccc(-c2cc3nc(-c4ccccc4)cc(N4CCC5(CC4)OCCO5)n3n2)c1	-33%	1%	?	-6%	2%	-1%
SMILES	SMN2 splice enh	Rab9 prom act	ELG1 DNA repair	ELG1 genotoxic	FLuc counter	NPC1 prom act
CCOc1ccc(N=Cc2ccc3ccccc3c2)cc1	/	-2%	6%	0%	0.76µM*	12%
COc1cc(OC)cc(-c2cc3nc4c(c(N5CCN(c6ncccn6)CC5)n3n2)CCCC4)c1	-16%	14%	15µM*	-1%	-23%	16%
COc1cc(C(=O)NCc2nc(-c3ccc(Cl)cc3)no2)cc(OC)c1OC	0%	/	/	/	-5%	/
COc1ccc(CCNC(=O)c2ccccc2NC(=O)CN2CCN(c3ccccc3O)CC2)cc1	/	1%	5.2µM*	-14%	4%	5%
O=C(Nc1cccnc1)c1cc(-c2ccc(Cl)cc2Cl)on1	/	?	?	?	0.38µM*	4µM*
O=C(Nc1ccc2nc(SCc3ccccc3)sc2c1)c1cccc(F)c1	/	/	/	/	-13%	/
O=C(/C=C/c1ccco1)NCc1ccccn1	10%	11%	?	5%	-10%	0%
Cc1cc(C)cc(OCC(=O)OCC(=O)Nc2c(C)n(C)n(-c3ccccc3)c2=O)c1	3%	0%	19%	-2%	-7%	5%
O=C(Nc1ccc(Cl)c([N+](=O)[O-])c1)Nc1nc2ccccc2s1	/	17%	?	-5%	?	18%
O=C(NCc1ccccc1)c1ccc(NC(=O)C2CCCO2)cc1 (configuration not stated)	/	-10%	10%	?	?	4%
CCOC(=O)c1ccc(COC(=O)c2nonc2N)cc1	-13%	2%	?	0%	15µM*	1%
O=S(=O)(c1ccc(OCc2nc3ccccc3s2)c(Cl)c1)N1CCOCC1	19%	?	?	9.2µM*	-19%	?
Oc1ccccc1C=Nc1ccccc1-c1nc2ccccc2[nH]1	32µM*	?	?	?	?	?
O=C(NCc1ccccn1)c1ccc2nc(C3CCCCC3)oc2c1	/	?	?	8%	-3%	21%
O=C(N/N=C/c1ccc(OC(F)F)cc1)c1cccc(S(=O)(=O)N2CCOCC2)c1	-4%	0%	0%	-2%	-2%	-5%
COC(=O)c1ccc(C(/C=C/[C@@H](C)C(=O)NCCN2CCCC2)NC(=O)OCc2ccccc2)cc1 (some centres not stated)	-15%	/	/	/	/	/
Cc1c(N2C(=O)CS/C2=N\N=C\c2ccc(Br)cc2)c(=O)n(-c2ccccc2)n1C	-8%	0%	1%	-4%	-2%	5%
Cc1ccc(Cl)cc1N1CCN(c2ncnc3c2nc2n3CCCCC2)CC1	/	/	/	/	-2%	/
